# Values joined by “and” are separate entries in the source; they are usually repeats but may differ in a detail not shown here. Identical values can stand only once. Hit rate of the full screen: of about 5,500 compounds, about 2,000 (36%) were called active. About 18% were inconclusive and are not listed. No stated cut-off is given here; in the data, active means normalized growth mostly below about 0.91 (no sharp cut-off); inconclusive means no clear call, values can overlap the other calls; inactive means mostly above about 0.92. This is one part of the list.
# Assay: chemical genetic growth profiling, strain panel (AID 1159580);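 further: tested at 20 µM; growth read once vehicle control cultures reached saturation at 30 °C; 1 = growth at the plate median or of vehicle wells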
# Settings: S. cerevisiae deletion strains, growth OD
smiles,measurement,setting,value
CC(C)=CCc1c(O)cc2occ(-c3ccc4c(c3)OCO4)c(=O)c2c1O,normalized growth,"locus YAL013W, strain DEP1, stronger effect = lower value",1.01 (inactive)
same,normalized growth,"locus YAL021C, strain ccr4, stronger effect = lower value",1.05 (inactive)
same,normalized growth,"locus YAL026C, strain drs2, stronger effect = lower value",0.865 (active)
same,normalized growth,"locus YAL030W, strain snc1, stronger effect = lower value",0.996 (inactive)
same,normalized growth,"locus YBL061C, strain skt5, stronger effect = lower value",0.864 (active)
same,normalized growth,"locus YBR009C, strain hhf1, stronger effect = lower value",0.819 (active)
same,normalized growth,"locus YBR021W, strain FUR4, stronger effect = lower value",0.991 (inactive)
same,normalized growth,"locus YBR023C, strain chs3, stronger effect = lower value",0.855 (active)
same,normalized growth,"locus YBR171W, strain sec66, stronger effect = lower value",0.981 (inactive)
same,normalized growth,"locus YBR229C, strain ROT2, stronger effect = lower value",1.02 (inactive)
same,normalized growth,"locus YBR231C, strain swc5, stronger effect = lower value",0.929 (inactive)
same,normalized growth,"locus YBR279W, strain paf1, stronger effect = lower value",0.993 (inactive)
same,normalized growth,"locus YCL011C, strain gbp2, stronger effect = lower value",0.909 (inactive)
same,normalized growth,"locus YCL016C, strain dcc1, stronger effect = lower value",0.872 (active)
same,normalized growth,"locus YCL029C, strain bik1, stronger effect = lower value",1.03 (inactive)
same,normalized growth,"locus YCL061C, strain MRC1, stronger effect = lower value",0.909 (active)
same,normalized growth,"locus YCL069W, strain vba3, stronger effect = lower value",0.888 (active)
same,normalized growth,"locus YCR088W, strain abp1, stronger effect = lower value",0.998 (inactive)
same,normalized growth,"locus YDL005C, strain med2, stronger effect = lower value",0.993 (inactive)
same,normalized growth,"locus YDL035C, strain GPR1, stronger effect = lower value",1.01 (inactive)
same,normalized growth,"locus YDL040C, strain nat1, stronger effect = lower value",1 (inactive)
same,normalized growth,"locus YDL074C, strain BRE1, stronger effect = lower value",1.03 (inactive)
same,normalized growth,"locus YDL101C, strain DUN1, stronger effect = lower value",1.01 (inactive)
same,normalized growth,"locus YDL134C, strain PPH21, stronger effect = lower value",1.01 (inactive)
same,normalized growth,"locus YDL185W, strain tfp1, stronger effect = lower value",1.03 (inactive)
same,normalized growth,"locus YDL192W, strain arf1, stronger effect = lower value",1.03 (inactive)
same,normalized growth,"locus YDR001C, strain nth1, stronger effect = lower value",1.01 (inactive)
same,normalized growth,"locus YDR069C, strain doa4, stronger effect = lower value",0.957 (inactive)
same,normalized growth,"locus YDR101C, strain arx1, stronger effect = lower value",1.01 (inactive)
same,normalized growth,"locus YDR137W, strain rgp1, stronger effect = lower value",0.897 (inactive)
same,normalized growth,"locus YDR150W, strain NUM1, stronger effect = lower value",1 (inactive)
same,normalized growth,"locus YDR159W, strain sac3, stronger effect = lower value",0.888 (inactive)
same,normalized growth,"locus YDR162C, strain NBP2, stronger effect = lower value",1.01 (inactive)
same,normalized growth,"locus YDR195W, strain ref2",0.937 (inactive)
same,normalized growth,"locus YDR297W, strain sur2, stronger effect = lower value",0.911 (active)
same,normalized growth,"locus YDR318W, strain mcm21, stronger effect = lower value",1.02 (inactive)
same,normalized growth,"locus YDR334W, strain swr1, stronger effect = lower value",0.967 (inactive)
same,normalized growth,"locus YDR335W, strain msn5, stronger effect = lower value",0.917 (active)
same,normalized growth,"locus YDR388W, stronger effect = lower value",1.02 (inactive)
same,normalized growth,"locus YDR392W, strain spt3, stronger effect = lower value",0.67 (active)
same,normalized growth,"locus YDR502C, strain sam2, stronger effect = lower value",1.01 (inactive)
same,normalized growth,"locus YEL003W, strain gim4, stronger effect = lower value",0.932 (inactive)
same,normalized growth,"locus YEL037C, strain rad23, stronger effect = lower value",0.994 (inactive)
same,normalized growth,"locus YEL061C, strain CIN8 (second series), stronger effect = lower value",0.997 (inactive)
same,normalized growth,"locus YEL061C, strain CIN8, stronger effect = lower value",1.01 (inactive)
same,normalized growth,"locus YER015W, strain faa2, stronger effect = lower value",0.876 (active)
same,normalized growth,"locus YER016W, strain bim1, stronger effect = lower value",0.997 (inactive)
same,normalized growth,"locus YER110C, stronger effect = lower value",1.05 (inactive)
same,normalized growth,"locus YER111C, strain swi4, stronger effect = lower value",1.02 (inactive)
same,normalized growth,"locus YER155C, strain BEM2 (second series), stronger effect = lower value",0.911 (inactive)
same,normalized growth,"locus YER155C, strain BEM2, stronger effect = lower value",1.01 (inactive)
same,normalized growth,"locus YER167W, strain BCK2, stronger effect = lower value",1.02 (inactive)
same,normalized growth,"locus YFR010W, strain ubp6, stronger effect = lower value",0.92 (inactive)
same,normalized growth,"locus YGL078C, strain dbp3, stronger effect = lower value",1.03 (inactive)
same,normalized growth,"locus YGL086W, strain mad1, stronger effect = lower value",1.05 (inactive)
same,normalized growth,"locus YGL167C, strain pmr1, stronger effect = lower value",1 (inactive)
same,normalized growth,"locus YGL173C, strain kem1, stronger effect = lower value",0.921 (inactive)
same,normalized growth,"locus YGL227W, strain vid30, stronger effect = lower value",0.972 (inactive)
same,normalized growth,"locus YGL240W, strain doc1, stronger effect = lower value",0.944 (inactive)
same,normalized growth,"locus YGL248W, strain PDE1, stronger effect = lower value",1.02 (inactive)
same,normalized growth,"locus YGL253W, strain hxk2, stronger effect = lower value",0.814 (active)
same,normalized growth,"locus YGR078C, strain PAC10, stronger effect = lower value",0.997 (inactive)
same,normalized growth,"locus YGR135W, strain pre9, stronger effect = lower value",0.993 (inactive)
same,normalized growth,"locus YGR229C, strain SMI1, stronger effect = lower value",0.983 (inactive)
same,normalized growth,"locus YGR252W, strain gcn5, stronger effect = lower value",1.03 (inactive)
same,normalized growth,"locus YHR013C, strain ard1, stronger effect = lower value",1.17 [resistant] (active)
same,normalized growth,"locus YHR027C, strain rpn1, stronger effect = lower value",0.805 (active)
same,normalized growth,"locus YHR030C, strain SLT2, stronger effect = lower value",1.01 (inactive) and 0.843 (active)
same,normalized growth,"locus YHR079C, strain IRE1 (second series), stronger effect = lower value",1.03 (inactive)
same,normalized growth,"locus YHR079C, strain IRE1, stronger effect = lower value",0.8 (active)
same,normalized growth,"locus YHR094C, strain hxt1, stronger effect = lower value",1.03 (inactive)
same,normalized growth,"locus YHR129C, strain ARP1, stronger effect = lower value",1.01 (inactive)
same,normalized growth,"locus YHR142W, strain chs7, stronger effect = lower value",0.74 (active)
same,normalized growth,"locus YHR200W, strain rpn10, stronger effect = lower value",1.02 (inactive)
same,normalized growth,"locus YIL066C, strain RNR3, stronger effect = lower value",1.01 (inactive)
same,normalized growth,"locus YIL073C, strain SPO22, stronger effect = lower value",1.05 (inactive)
same,normalized growth,"locus YIL125W, strain kgd1, stronger effect = lower value",1.03 (inactive)
same,normalized growth,"locus YIR030C, strain dcg1, stronger effect = lower value",1.02 (inactive)
same,normalized growth,"locus YJL092W, strain hpr5, stronger effect = lower value",0.962 (inactive)
same,normalized growth,"locus YJL095W, strain BCK1 (second series), stronger effect = lower value",0.946 (inactive)
same,normalized growth,"locus YJL095W, strain BCK1, stronger effect = lower value",0.984 (inactive) and 0.838 (active)
same,normalized growth,"locus YJL115W, strain asf1, stronger effect = lower value",1.01 (inactive)
same,normalized growth,"locus YJL129C, strain trk1, stronger effect = lower value",0.923 (inactive)
same,normalized growth,"locus YJL134W, strain LCB3, stronger effect = lower value",1.01 (inactive)
same,normalized growth,"locus YJL154C, strain vps35, stronger effect = lower value",1 (inactive)
same,normalized growth,"locus YJL164C, strain tpk1, stronger effect = lower value",0.943 (inactive)
same,normalized growth,"locus YJL166W, strain qcr8, stronger effect = lower value",0.862 (active)
same,normalized growth,"locus YJL168C, strain set2, stronger effect = lower value",1.02 (inactive)
same,normalized growth,"locus YJL187C, strain SWE1 (second series), stronger effect = lower value",1.01 (inactive)
same,normalized growth,"locus YJL187C, strain SWE1, stronger effect = lower value",1 (inactive)
same,normalized growth,"locus YJR043C, strain POL32, stronger effect = lower value",0.994 (inactive)
